Cardiac RTF inh = cardiac RTF calcium desensitization; IANBD-labeled cardiac RTF, Ca2+ fluorescence; inhibition, % at 7.15 µM; 0.12% of 340,000 active; AID 493244;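 active = inhibition above the mean inhibition of all tested compounds plus 3 SD, cut at about 17% in these data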;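 note: assay run at fixed EC70 calcium of 1.6 mM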
cardiac RTF act = increases calcium sensitivity of human cardiac regulated thin filaments. P19429+P45379. IANBD-labeled TnC RTF fluorescence at EC20 calcium; 0% EC20 calcium, 100% full calcium. activation, % at 7.2 µM. 0.24% of 340,000 active. AID 493008;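 active = activation above the mean over all tested compounds plus 3 SD, cut at about 30% in these data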;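 note: rise in fluorescence read as greater calcium sensitivity of cardiac thin filaments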
ANO1 activ = mouse TMEM16A channel activation, primary screen | Q8BHY3 | HEK293 TMEM16A/YFP-H148Q/I152L, iodide quench fluorescence; hits give low values | B-score at 10 µM | 0.3% of 340,000 active;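 active = fluorescence-ratio B-score plate-corrected deviation score at least 3 library SD below zero, with starting fluorescence score within 5 deviations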;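 note: channel opened by trigger with iodide after compound preincubation; score built on the fluorescence ratio of max minus min over baseline; more negative score means more quench and so TMEM16A activation or potentiation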
CRFBP-R2 agonist = CRF-BP/CRF-R2 complex agonism. HEK293 CRF-R2/CRF-BP, calcium dye fluorescence (FLIPR); percent of saturating CRF peptide response. activation, % at 13.2 µM. 0.46% of 350,000 active. AID 588473;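 active = activation of at least 50%, plus an integration ratio under a set limit after plate pattern correction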
TMEM16A inh = mouse TMEM16A channel inhibition, primary screen; HEK293 TMEM16A/YFP iodide influx fluorescence, ionomycin; normalized B-score (activity score, 25-100; higher = stronger inhibition) at 10 µM; 1.2% of 310,000 active; AID 588511;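 active = ratio plate-corrected score three or more library SD toward inhibition, starting fluorescence score within five deviations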;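 note: score derived from kinetic fluorescence span divided by baseline fluorescence per well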
CRFBP-R2 block = antagonists of CRF-binding protein/CRF-R2 receptor complex | 0.59% of 350,000 active | HEK293 CRF-R2/CRF-BP, CRF-induced calcium fluorescence | inhibition, % at 11.8 µM;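 active = inhibition of the ligand-induced calcium signal above about 50% at the single tested concentration, limit read from the data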
Large screens that a line does not name were inactive. Shown are actives, neighbours in structure and some others; about 2.4% of the full set was active somewhere.

CN(C)c1ccc(/C=C/C(=O)c2c(O)c3ccccc3oc2=O)cc1	CRFBP-R2 agonist 129.2
COc1ccc(C2(C(=O)N3CCCC3)CCOCC2)cc1OC	none
N#Cc1ccc(Cl)cc1NC(=O)CSc1nc2nc(-c3cccs3)cc(C(F)(F)F)c2c(=O)[nH]1	none (no result: Cardiac RTF inh, cardiac RTF act, ANO1 activ, CRFBP-R2 agonist, CRFBP-R2 block)
Clc1c(CSc2nc3ccccc3o2)nc2ccccn12	ANO1 activ -21
COC(=O)Cn1cc(/C=C/c2cc[n+](C)cc2)c2ccccc21	cardiac RTF act 86, CRFBP-R2 agonist 51
O=Cc1ccc2ccc3cccnc3c2n1	none
Cc1noc(C)c1COc1ccccc1C(=O)NC(C)c1ccc(F)cc1 (stereo not drawn)	none (no result: TMEM16A inh)
C/C(=N\N)c1c(-c2ccccc2)c2cc(C)ccc2[nH]c1=O	none
CC(C)(C)c1nc(CN2CCOCC2)ccc1O	none (no result: ANO1 activ)
COc1ccc(OC)c(CN2CCN(S(=O)(=O)c3ccc(NC(C)=O)cc3)CC2)c1	CRFBP-R2 block 53
N#Cc1cccc(NC(=O)CSc2ccc3c4c(cccc24)C(=O)c2ccccc2-3)c1	cardiac RTF act 42, CRFBP-R2 agonist 224
CCN1CCN(C(=O)c2ccc3c(c2)N(Cc2ccc(C)cc2)CCS3)CC1	none
CCN(CC)c1ccc2cc(C#N)c(=O)oc2c1	CRFBP-R2 agonist 102 (no result: Cardiac RTF inh, cardiac RTF act)
COC(=O)c1scc(C)c1NC(=O)c1ccccc1F	CRFBP-R2 agonist 204
COc1ccc(N2C(=O)C(CN3CCN(C)CC3)C2c2ccccc2)cc1 (stereo not drawn)	none
CCOC(=O)c1sc(=NC(=O)c2ccc(Cl)s2)n(C)c1C	CRFBP-R2 block 114
O=C(Nc1ccccn1)c1ccc(C(=O)c2ccccc2)cc1	CRFBP-R2 block 55.3
CC(=O)N1CCc2ccc(S(=O)(=O)N3CCN(C)CC3)cc21	CRFBP-R2 agonist 203
CCCCCCCCNC(=O)c1ccc(C)cc1	none (no result: Cardiac RTF inh, cardiac RTF act, ANO1 activ, CRFBP-R2 agonist, CRFBP-R2 block)
O=C(Nc1ccc(Cc2ccncc2)cc1)c1cccc([N+](=O)[O-])c1	none
COC(=O)c1ccc(N2NC(=O)/C(=C/c3cc(OC)c(OC)c(OC)c3)C2=O)cc1	none
CCOC(=O)C1(CC/C(C)=N\NC(N)=O)CC(C)(C)OC1=O (stereo not drawn)	none
CN1C(=O)/C(=C\c2cc(N=Nc3ccccc3)ccc2O)SC1=S	TMEM16A inh 100
CCCCCCCCCn1c2c(c(=N)c3c1CCC3)CCC2	TMEM16A inh 100
CC1(C)Cc2c(cnn2-c2cccc(F)c2)C(NC(=O)CSc2ccccn2)C1 (stereo not drawn)	none
CC(NC(=S)NC1CCC(C(C)(C)C)CC1)c1ccccc1 (stereo not drawn)	TMEM16A inh 100
C=C1CCC[C@]2(C)C[C@H]3OC(=O)C(CNC(C)(CO)CO)[C@H]3CC12 (stereo partly drawn)	CRFBP-R2 block 86
Oc1ccc(NCc2cccc(OCc3ccc(F)cc3)c2)cc1	TMEM16A inh 25
c1ccc2c(c1)OCCOCCOCCOCCOCCOc1ccccc1OCCOCCOCCO2	CRFBP-R2 agonist 60, CRFBP-R2 block 99
COc1ccc(C(C(=O)NC2CCCCC2)N(C(=O)c2sc(C)nc2C)c2ccccc2)cc1 (stereo not drawn)	none
Cc1cc(C)cc(Nc2c(F)c(F)c(F)c(F)c2C(=O)O)c1	CRFBP-R2 block 52 (no result: Cardiac RTF inh, cardiac RTF act)
COc1ccc(NC(=O)CSc2ccc3c4c(cccc24)C(=O)c2ccccc2-3)cc1	CRFBP-R2 agonist 104
Cc1cc(NC(=O)c2ccc(Cn3nc(C)c(Br)c3C)o2)no1	none
c1coc(CN(Cc2ccco2)c2ncnc3c2oc2ccccc23)c1	TMEM16A inh 100
CC(C)C(c1nnnn1Cc1ccccc1)N(Cc1ccco1)Cc1cccs1 (stereo not drawn)	ANO1 activ -14
Cc1ccc(S(=O)(=O)Nc2cc(C(=O)Nc3cc(C)cc(C)c3)ccc2Cl)cc1	CRFBP-R2 block 55.2
Cn1c2ccccc2c2cc(/C=N/NC(=O)c3ccc(O)cc3O)ccc21	none
Cc1cccc(NC(=O)CCSc2nncn2C)c1	none
COc1ccc(NC(=S)NNc2ccc([N+](=O)[O-])cc2S(=O)(=O)Nc2ccc(C)cc2C)cc1	TMEM16A inh 100
O=c1oc2ccccc2cc1-c1csc(Cc2nc(-c3ccc(Cl)cc3)cs2)n1	none
COc1ccc(OC)c2sc(N(CCN(C)C)C(=O)c3ccc4ccccc4c3)nc12	none
CCN(C(=O)CCc1nc(-c2ccc(OC)cc2)no1)c1cc(OC)ccc1OC	TMEM16A inh 25
CN1CCCC(CC2c3ccccc3Sc3ccccc32)C1 (stereo not drawn)	none
CC(c1ccccc1)N1C(=O)c2ccc(C(=O)Nc3ccccc3C(=O)O)cc2C1=O (stereo not drawn)	none
O=C(Nc1ccc(F)cc1F)c1ccc(-n2cccn2)c([N+](=O)[O-])c1	none
COCCN1CCN(C(=O)c2cc(COc3cc(C)ccc3C)on2)CC1	CRFBP-R2 block 71
Cc1nc(N2CCN(Cc3ccccc3)CC2)nc2c1C(=O)CC(C)C2 (stereo not drawn)	none
Cc1nnc(SCC2=C(C(=O)O)N3C(=O)C(NC(=O)Cn4cnnn4)C3SC2)s1 (stereo not drawn)	none
CC(C)c1ccc(Nc2nc(Cl)nc(NCc3ccco3)n2)cc1	none
Cc1ccc(CSc2nnc(SCC(=O)N/N=C/c3c(C)nn(-c4ccccc4)c3C)s2)cc1	TMEM16A inh 25
CCN1CCN(S(=O)(=O)c2cc(OCC(=O)NC3CCCCC3)c(C)cc2Cl)CC1	none
CCN(CC)c1ccc2cc(-c3nc(-c4cc5ccccc5oc4=O)cs3)c(=O)oc2c1	cardiac RTF act 95, CRFBP-R2 agonist 195 (no result: TMEM16A inh)
CN(C)CCCNC(=O)COc1ccc(Br)cc1Cl	none
CCOc1ccc(/C=C2\SC(=S)N(NS(=O)(=O)c3ccc(C)cc3)C2=O)cc1OC	CRFBP-R2 block 51
CC(=O)c1cccc(NC(=O)C(C)N2CCc3ccccc3C2)c1 (stereo not drawn)	none
CCOC(=O)Cc1c(C)nc2c(-c3ccccc3OC)c(C)nn2c1C	none
CCOc1ccccc1N(CC(=O)N1CCOCC1)S(=O)(=O)c1ccc(SC)cc1	ANO1 activ -9.8, CRFBP-R2 agonist 109 (no result: TMEM16A inh)
Cn1c(SCC(=O)O)nnc1-c1ccc2ncccc2c1	none (no result: Cardiac RTF inh, cardiac RTF act, ANO1 activ, CRFBP-R2 agonist, CRFBP-R2 block)
O=C(NCCc1ccccc1)C1CCC(CNS(=O)(=O)c2cccc3cccnc23)CC1 (stereo not drawn)	none
CCOc1ccc(OCC)c(NS(=O)(=O)c2ccc3c(c2)n(C)c(=O)c(=O)n3C)c1	none
COc1ccc(NC(=O)C2CCN(S(=O)(=O)c3ccc4c(c3)NC(=O)C(C)S4)CC2)cc1 (stereo not drawn)	none
CC1CN(C(=O)c2cc3cc(Br)ccc3[nH]2)CC(C)O1 (stereo not drawn)	none
Cc1cccc(NS(=O)(=O)c2cccc(C(=O)N3CCN(c4ccccn4)CC3)c2)c1	CRFBP-R2 block 115
COC(=O)c1ccccc1NC(=O)c1cc2ncc(Br)cn2n1	none
